From PubChem BioAssay
CR mimetic SO: lowers age-related superoxide in aged yeast cells; S. cerevisiae aged cells, superoxide DHE fluorescence; active compounds read low; superoxide response (% of plate mean), % at 10 µM; 0.18% of 330,000 active;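 active means superoxide response under a set limit, about three screen SD below normal, cut at about 65% in these data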;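 further: yeast aged for seven days with compound at 30 °C before DHE staining; 100% = average MFI of all compound-treated wells on the plate with controls excluded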
Mot1-301 SUMO: inhibitors of SUMOylation pathway: yeast Mot1-301 growth rescue | S. cerevisiae Mot1-301 growth rescue, ATP luminescence, 38.5C; percent above DMSO median, 100 means doubled | growth rescue, % at 18.8 µM | 1% of 320,000 active | AID 2716;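 active means every valid replicate shows activation above 250% relative to neutral control wells; inactive means the rest, any valid replicate at or below 250%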;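 further: OY570 slx delta 5 strain wells were the positive control but not used for scaling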
aDG glyco act: increases alpha dystroglycan glycosylation; Pro5-aDG cells, alpha-DG glycosylation AlphaScreen (IIH6); 0% Pro5, 100% B10-LARGE cell signal; activation, % at 10 µM; 0.22% of 360,000 active;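 active means activation of at least 8% versus controls, or a plate z-score of at least 8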;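 further: Pro5 are CHO cells carrying HIG-tagged alpha-DG that lacks glycosylation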
Cardio protect: myocardial damage modulation in H9c2 cells | AID 588492 | H9c2 cardiomyocytes, H2O2 injury protection, ATPLite, 2 h | protection from H2O2 cell death, % at 20 µM | 0.63% of 360,000 active;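 active means compounds giving at least 50% protection of heart cells from peroxide-induced death in the single-dose screen, raw or plate-pattern-corrected value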;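 further: 0% = DMSO wells with peroxide and 100% = DMSO wells without peroxide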
MPTP block: permeability transition pore inhibition | isolated mouse mitochondria, Ca2+ swelling absorbance, 30 min | inhibition, % at 10 µM | 1.4% of 360,000 active | AID 602449;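 active means inhibition of 50% or more, scaled per plate between neutral and stimulator controls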;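 further: 0% = DMSO wells given calcium and 100% = 1 mM EGTA wells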
FAS-TE inh: blocks the thioesterase domain of human fatty acid synthase; P49327; recombinant FAS-TE, OMFH fluorogenic substrate, fluorescence endpoint; inhibition, % at 15 µM; 0.67% of 360,000 active; AID 602261;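 active means compounds whose normalised, plate-corrected inhibition of enzyme fluorescence in the single-dose primary screen is 50% or more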;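 further: 0% = DMSO with enzyme and 100% = substrate without enzyme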
FAS-TE inh conf: FAS thioesterase (human) inhibition, confirmation | 45% of 2,300 active | inhibition, % at 15 µM | shares compounds with FAS-TE inh | recombinant FAS-TE, OMFH fluorogenic substrate, fluorescence;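 active means compounds inhibiting the enzyme by at least 50% at 15 µM in any one of the replicates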;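 further: 0% = enzyme with DMSO only and 100% = wells lacking enzyme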
Active calls of the source: *; nt = not tested or not shown. Only some compounds are listed: those with a hit (about 3.8% of all), similar ones and a draw of the others.

SMILES	CR mimetic SO	Mot1-301 SUMO	aDG glyco act	Cardio protect	MPTP block	FAS-TE inh	FAS-TE inh conf
Cc1ccc(NC(=O)c2cc([N+](=O)[O-])ccc2N2CCOCC2)cc1C	106	10	0	0	-2	74*	78*
COCCNC(=O)C1(C)CCCN(CC(=O)c2ccc(OC)cc2)C1 (stereo not given)	nt	nt	0	3	0	-8	nt
C#CCN(C[C@H]1[C@H](OC(=O)NCc2ccccc2F)[C@H](OC(=O)NCc2ccccc2F)C[C@H]2C(=O)N(c3ccccc3)C(=O)[C@@H]12)S(=O)(=O)c1ccc(C)cc1	nt	nt	0	-1	3	54*	11
N#Cc1cccnc1N1CCN(C(=O)c2cccc3c2C(=O)c2ccc(-c4ccc(Cl)c(C(F)(F)F)c4)cc2S3(=O)=O)CC1	112	-10	0	8	1	80*	2
O=C(Nc1ccccc1)N1CCN(c2ccc(C(F)(F)F)cn2)CC1	94	-25	0	-10	3	3	nt
COc1cccc(NC(=S)NCCC(c2ccccc2)c2ccccc2)c1	106	-24	1	-21	4	21	nt
C[C@H]1CN([C@@H](C)CO)C(=O)CCCn2nncc2CO[C@@H]1CN(C)S(=O)(=O)c1ccc(-n2cccn2)cc1	nt	nt	0	1	-1	-7	nt
COC(=O)Cc1ccc(NC(=S)NCc2ccccc2Cl)cc1	106	-19	0	-1	4	-3	nt
O=C(Nc1cc(S(=O)(=O)N2CCOCC2)ccc1N1CCCC1)c1ccc2c(c1)S(=O)(=O)c1ccccc1C2=O	100	-41	-1	9	-4	79*	20
O=C(Nc1ccccc1Cl)C(Cl)C(=O)c1ccccc1 (stereo not given)	nt	nt	0	21	-2	-3	nt
CC(=O)N(CCCNC(=O)c1ccccc1)C(=O)c1ccccc1	nt	-6	0	3	0	3	nt
O=C(Nc1cccc(C(F)(F)F)c1)Nc1ccon1	103	-10	0	1	21	-2	nt
Cc1ccc(-c2csc(NC(=O)c3cc([N+](=O)[O-])ccc3N3CCOCC3)n2)cc1	84	3	0	2	4	71*	8
COc1ccc(CNC(=O)CS(=O)(=O)Cc2nc(-c3cccc(OC)c3)oc2C)cc1	104	-10	0	4	0	4	nt
CC(=O)c1ccc(N(C(=O)c2ccco2)C(C(=O)NC2CCCC2)c2ccc(N3CCOCC3)cc2)cc1 (stereo not given)	92	-20	0	4	4	55*	52*
COc1ccc(/C=N/NC(=O)c2[nH]c3ccc(Br)cc3c2-c2ccccc2)c(C(=O)O)c1OC	108	-8	0	2	1	-4	nt
CC(=O)c1ccc(NC(=O)C(C)Sc2nnc(C3CCCCC3)o2)cc1 (stereo not given)	112	-12	nt	nt	nt	nt	nt
CC(C)(C)OC(=O)NCCc1nnc(S(=O)(=O)Cc2ccc(Cl)cc2Cl)o1	82	87	0	-24	-1	64*	67*
N#CC1CCN(C(=O)c2ccc3c(Cl)c4c(nc3c2)CCCC4)CC1	96	1	0	3	0	78*	86*
Cc1cc(C)c(S(=O)(=O)NC2CC(C)(C)NC(C)(C)C2)cc1C	99	-10	0	-1	0	-3	nt
COC(=O)c1ccc(CSc2nc(C(F)F)cc(C)c2C#N)o1	103	1	0	-5	4	53*	43*
O=[N+]([O-])c1ccc(C(O)C(CO)NC(=S)Nc2ccccc2)cc1 (stereo not given)	95	-13	0	1	5	59*	55*
COc1cccc(CN2CCC(C(=O)NC(C)c3cccc4ccccc34)CC2)c1 (stereo not given)	nt	nt	0	7	0	-1	nt
O=C(CC1C[C@H](C(=O)N2CCOCC2)[C@@]2(CCC3CCCC3)c3[nH]c4ccccc4c3CCN2C1=O)NCCC1=CCCCC1 (stereo not given in full)	83	6	3	-3	16	73*	39*
COc1ccc(S(=O)(=O)N2CCCCC2)cc1NC(=O)c1cccc(S(=O)(=O)N2CC(C)OC(C)C2)c1 (stereo not given)	nt	nt	0	1	2	65*	36
SMILES	CR mimetic SO	Mot1-301 SUMO	aDG glyco act	Cardio protect	MPTP block	FAS-TE inh	FAS-TE inh conf
CN(CC(=O)Nc1ccc(F)c(F)c1F)C(=O)CCN1C(=O)C2CCCCC2C1=O (stereo not given)	81	0	0	8	-1	-10	nt
CCC(C)n1c(=S)[nH]c2c(sc3ccc([N+](=O)[O-])cc32)c1=O (stereo not given)	111	-18	0	-20	37	54*	51*
CN1C[C@H](C(=O)NC2(C)OC3(O)[C@@H]4CCCN4C(=O)[C@H](Cc4ccccc4)N3C2=O)CC2c3cccc4[nH]cc(c34)C[C@H]21 (stereo not given in full)	105	5	0	35	-3	59*	73*
COc1ccc(C(=O)COC(=O)c2cc([N+](=O)[O-])ccc2N2CCOCC2)c(OC)c1	87	-7	2	15	0	75*	75*
O=S(=O)(c1cccc(-c2csc(-c3cccnc3)n2)c1)N1CCOCC1	99	-1	0	5	1	8	nt
CCCCC1(CC)COC(c2ccccc2)OC1 (stereo not given)	nt	nt	0	-5	0	3	nt
CC#CCN1c2ccccc2[C@]23C[C@@H](C(=O)OC)N(C(=O)NCCBr)C2=NC(C(=O)OC)=C(C(=O)OC)[C@H]13	110	-6	0	-2	-1	64*	29
CC(NC(=O)c1ccc([N+](=O)[O-])cc1[N+](=O)[O-])c1ccc(-c2ccccc2)cc1 (stereo not given)	115	14	1	-16	8	55*	42
Cc1sc2nc(SCC(=O)NCc3cccs3)[nH]c(=O)c2c1C	115	-34	0	17	0	-4	nt
CCN1/C(=C/C=C/C=C/c2sc3ccccc3[n+]2CC)Sc2ccccc21	93	-25	nt	nt	nt	nt	nt
Cc1nn(-c2ccccc2)c(N2CCCC2)c1/C=N/NC(=O)c1cc(-c2cccs2)nc2ccccc12	105	-5	0	10	-1	80*	13
Cc1ccc(NC(=O)c2nc[nH]c2C(=O)NCCCCNC(=O)c2[nH]cnc2C(=O)Nc2ccc(C)cc2)cc1	101	3	0	33	1	12	nt
CCOC1=C2[C@@H](CN(S(=O)(=O)c3ccccc3)[C@H]2c2ccccc2)[C@H]2C(=O)N(c3ccccc3)C(=O)[C@H]2C1	nt	nt	0	1	1	22	nt
